Compound activity: PubChem BioAssay, Pan Lab, Icahn School of Medicine at Mount Sinai
RBX1-CUL1 inh = human ROC1-CUL1 E3 ligase inhibition. in vitro K48 di-Ub FRET, acceptor:donor ratio, 45 min. P62877+Q13616. inhibition, % at 10 µM. 140,000 tested, 0.6% active; in the data active = inhibition above about 25%
Target sequence (P62877 whole entry, looked up): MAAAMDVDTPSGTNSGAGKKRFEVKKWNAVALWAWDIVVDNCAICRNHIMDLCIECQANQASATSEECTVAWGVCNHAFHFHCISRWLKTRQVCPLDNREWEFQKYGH
Target sequence (Q13616 whole entry, looked up): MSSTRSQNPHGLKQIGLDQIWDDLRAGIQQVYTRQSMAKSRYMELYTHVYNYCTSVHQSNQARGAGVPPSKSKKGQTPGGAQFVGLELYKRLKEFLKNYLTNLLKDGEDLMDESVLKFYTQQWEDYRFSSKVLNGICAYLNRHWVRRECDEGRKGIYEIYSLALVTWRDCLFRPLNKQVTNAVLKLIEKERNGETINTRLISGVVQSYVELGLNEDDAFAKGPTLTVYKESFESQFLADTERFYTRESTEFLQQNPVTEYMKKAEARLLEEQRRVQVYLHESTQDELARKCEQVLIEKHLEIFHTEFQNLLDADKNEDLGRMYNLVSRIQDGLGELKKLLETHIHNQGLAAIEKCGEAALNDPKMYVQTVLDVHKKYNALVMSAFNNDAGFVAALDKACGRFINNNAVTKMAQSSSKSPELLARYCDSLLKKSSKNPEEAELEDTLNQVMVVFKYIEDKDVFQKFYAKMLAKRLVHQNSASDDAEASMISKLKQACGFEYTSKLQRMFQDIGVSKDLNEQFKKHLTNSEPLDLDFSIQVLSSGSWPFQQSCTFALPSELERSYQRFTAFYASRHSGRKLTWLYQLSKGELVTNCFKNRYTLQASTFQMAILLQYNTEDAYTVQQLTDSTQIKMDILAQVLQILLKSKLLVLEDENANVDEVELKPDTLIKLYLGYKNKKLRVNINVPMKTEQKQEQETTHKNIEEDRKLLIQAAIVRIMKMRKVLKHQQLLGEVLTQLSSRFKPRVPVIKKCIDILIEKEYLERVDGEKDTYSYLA
A number is an active result; n = inactive. The full list was thinned out, with hits kept by preference.

SMILES	RBX1-CUL1 inh
COc1ccc(C2C(C#N)C(=N)SC(=N)C2C#N)cc1OC (configuration not stated)	n
Nc1ccc(S(=O)(=O)N2CCc3ccccc32)cc1	n
O=C(O)CCNc1cccc2ncccc12	80.8
CC(=O)N1CN(C2CCCCC2)Cc2c1sc1c2CCCC1	n
O=C1NN(c2ccc(Br)cc2)C(=O)/C1=C\c1ccccc1OCc1ccccc1	n
CCn1c(=O)c2c(nc3n(C4CCCCC4)c(C)c(C)n23)n(C)c1=O	n
CCCCN(C)C(=O)CCC1(Cc2ccc(F)cc2)CCC(=O)N1 (configuration not stated)	n
COC(=O)c1ccc(NC(=O)CSc2ccc(-c3sc(-c4ccccc4)nc3C)nn2)cc1	n
CCOc1cc(C2c3c(-c4ccccc4O)n[nH]c3C(=O)N2CCc2ccccc2)ccc1O (configuration not stated)	n
O=C(N=C(Cc1cccc(Br)c1)C(=O)N1CCCCC1)c1ccco1	n
O=c1ccccc2c(/C=C/c3ccc(Cl)cc3Cl)nn(-c3ccccc3)c12	26
Cc1ccc2c(c1)CN(Cc1cn[nH]c1-c1ccc(F)cc1)CC(C)O2 (configuration not stated)	n
C=CCOc1ccc(Br)cc1/C=C1/SC(=O)NC1=O	n
Cc1nc(SCC(=O)Nc2ccc3c(c2)OCCO3)c2c3c(sc2n1)CCCC3	42
CCOC(=O)c1ccc(N=C2NC(=O)/C(=C\c3cc(Br)ccc3OCC(=O)Nc3ccccc3OC)S2)cc1	n
CC1=NN(c2ccccc2)C(=O)C1C(c1ccc(Cl)cc1)C1C(=O)N(c2ccccc2)N=C1C (configuration not stated)	61
C#CCOc1ccc(/C=C2\C(=O)N(c3ccc(C(=O)OCC)cc3)N=C2C(F)(F)F)cc1OCC	41
O=C1NN(c2ccc(Br)cc2)C(=O)/C1=C\c1ccc(-c2ccccc2)o1	n
COc1ccc(C2C(C(=O)c3ccc(Cl)cc3)C(=O)C(=O)N2c2ccc(C)c(Cl)c2)cc1OC (configuration not stated)	n
Cn1nccc1C(=O)C#Cc1ccccc1	62
Cn1c(CN2CCCCC2)nc2ccccc21	n
Cc1cccc(C(=O)NC2CCCC2)c1	n
Cc1ccc(-c2nn3c(-c4cccs4)c(C#N)cnc3c2Br)cc1	n
CCN(CC)c1ccc(C=C2C(=O)N(c3ccccc3)C(=O)N(c3ccccc3)C2=O)cc1	n
CS(=O)(=O)c1ccc2[nH]c(=O)oc2c1	n
SMILES	RBX1-CUL1 inh
CCCn1c(=O)c2c(nc3n(-c4ccccc4OC)c(C)cn23)n(C)c1=O	n
CCOc1cc(/C=C2\C(=O)NN(c3ccccc3)C2=O)cc(Cl)c1OCCCOc1ccc(Cl)cc1	n
COc1cc2c(cc1OC)/C(=C/CC1(C)C(=O)CCC1=O)CCS2	n
Cc1ccccc1C(c1ccccc1)C1C(=O)c2ccccc2C1=O (configuration not stated)	n
O=C(O)CN1C(=O)/C(=C\c2cc(Cl)cc(Br)c2O)SC1=S	81.1
Cc1cc(OCCOc2ccccc2/C=C2\C(=O)NN(c3ccccc3)C2=O)ccc1Cl	n
Cc1ccc(SC(C)C(=O)NCc2ccco2)cc1 (configuration not stated)	n
Cc1ccc(-c2[nH]nc3c2C(c2ccc(O)c(O)c2)C(C#N)C(=N)O3)cc1 (configuration not stated)	35
O=C1S/C(=C/c2cccnc2)C(=O)N1Cc1ccccc1	n
Cn1cccc1/C=C1\C(=O)NC(=S)N(c2ccccc2F)C1=O	95
CC1CC2CCC1(NC(=O)CCCCC(=O)NC1CC3CCC1(C)C3(C)C)C2(C)C (configuration not stated)	n
COc1cc(/C=C2/C(=O)NN(c3ccc(C)cc3)C2=O)cc(Cl)c1OC	n
Cc1sc2nc(SCC(=O)c3ccc(O)c(O)c3)[nH]c(=O)c2c1C	67
CCOc1ccccc1N1C(=O)c2ccc(C(=O)Nc3ccc(Br)cc3C(=O)O)cc2C1=O	n
C=CCn1c(SCCC)nc2sc3c(c2c1=O)CCCC3	n
Cc1cc(-c2ccccc2)nn1-c1nc2ccccc2s1	n
O=C(CNc1ccccc1)N/N=C/c1cc2c(cc1Br)OCO2	n
CCOC(=O)c1ccc(NC(=O)CN2CCCCC2C)cc1 (configuration not stated)	n
COc1ccccc1N1C(=O)C2C(C1=O)N1C(c3ccco3)C3C(=O)N(c4ccccc4OC)C(=O)C3N1C2c1ccco1 (configuration not stated)	n
N#CC1C(=N)Oc2n[nH]c(-c3cccc4ccccc34)c2C1c1ccc(C(F)(F)F)cc1 (configuration not stated)	n
CCC(C)NC(=O)c1ccccc1NC(=O)c1ccncc1 (configuration not stated)	n
N#CC1C(=N)Oc2n[nH]c(C(F)(F)F)c2C1c1ccc(F)cc1 (configuration not stated)	n
Cc1ccc(CNC(=O)N=C2CN(CC(C)C)C(=O)c3ccccc32)cc1	n
CCCC1=NN(c2ccccc2)C(=O)C1C1c2ccccc2Oc2c1c(CCC)nn2-c1ccccc1 (configuration not stated)	n
C=C(C)Cn1c(SCC(=O)c2ccc(F)cc2)nc2sc3c(c2c1=O)CCCC3	n
COc1cccc(CN2CCN(C(=O)CCC3(Cc4cccs4)CCC(=O)N3)CC2=O)c1 (configuration not stated)	n
